The results in this text go back to PubChem BioAssay (NCATS).

Results filed as inconclusive are left out. A structure can be active in one record and inactive in another. Calls of active or inactive are those of the source. Unless noted, calls come from the whole dose curve.

For assay [1], the target named is ATP-dependent 6-phosphofructokinase (Trypanosoma brucei brucei) (UniProt O15648). As to the kind of experiment: qHTS Assay to Find Inhibitors of T. brucei phosphofructokinase: hit validation (AID 492961; active = well fitted curve in the direction sought with a large enough effect; an effect the other way counts as inactive or inconclusive;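 note: luminescence reports ADP formed as PFK phosphorylates fructose-6-phosphate with ATP; % is set by controls: 0 for no effect and ±100 for the full control effect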). The following applies: T. brucei PFK, ADP-Glo luminescence; series mostly up to 51.4 µM. An outline of the steps:
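Percent activity derived from corrected luminescence, normalized between 0x and 1x enzyme controls, then fitted to concentration-response curves. Conditions: 1.25 nM PFK, 0.1 mM ATP, 0.5 mM F6P, 45 min RT.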

Assay [2] can be described thus: Primary qHTS for inhibitors of SARS-S pseudo-typed particle cell entry (AID 1479145). Note: % is set by controls: 0 for no effect and ±100 for the full control effect; nearly all actives have a fitted effect of over 45% in size. The following applies: SARS-S pseudotyped particle cell entry, luciferase reporter; series mostly up to 57.1 µM.
Assay [3] can be described thus: Primary qHTS for Huh7 cytotoxicity: counterscreen for inhibitors of MERS-S pseudotyped particle cell entry (AID 1479147). The following applies: cell viability read-out; series mostly up to 57.1 µM.
The nature of assay [4]: Primary qHTS for inhibitors of MERS-S pseudo-typed particle cell entry (AID 1479149). For activity change, negative = inhibition: % is set by controls: 0 for no effect and ±100 for the full control effect. Note: nearly all actives have a fitted effect of over 60% in size. The following applies: MERS-S pseudotyped particle entry, luciferase; series mostly up to 57.1 µM.
Assay [5] can be described thus: Primary qHTS for Vero E6 cytotoxicity: counterscreen for inhibitors of SARS-S pseudo-typed particle cell entry (AID 1479150). The following applies: cell viability; series mostly up to 57.1 µM.
A short description of assay [6]: Cytotoxicity counterscreen for inhibitors of SARS-CoV-2 cell entry (AID 1645845). Note: nearly all actives have a fitted effect of over 50% in size. The following applies: cell viability (SARS-CoV-2 entry assay cells); series mostly up to 57.1 µM. An outline of the steps:
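After a 15 min room-temperature ATPLite 1step step, luminescence reflected ATP remaining in HEK293-ACE2 cells exposed to compound for 1 h plus 48 h at 37 C, with percent activity set by cell and no-cell controls.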

A short description of assay [7]: Primary qHTS to identify inhibitors of SARS-CoV-2 cell entry (AID 1645846). Note: nearly all actives have a fitted effect of over 45% in size. The following applies: SARS-CoV-2 pseudovirus cell entry assay, luminescence; activity change, negative = inhibition: at 57.1 µM (top of the series) unless noted. In a few lines:
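Inhibition of spike-mediated entry was scored in human ACE2-transfected Expi293F cells. Particles were MLV-pseudotyped with Wuhan-Hu-1 S carrying a 19-aa C-terminal deletion; signal was luciferase after two days, scaled between spike PP and fusion-protein-free PP.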

In assay [8] the target is Peroxisome proliferator-activated receptor delta (Homo sapiens) (UniProt Q03181). As to the kind of experiment: qHTS assay for small molecule agonists of peroxisome proliferator-activated receptor delta signaling (AID 588534).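 Note: 0% = DMSO basal wells and 100% = positive control agonist at 10 µM.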 The following applies: HEK293T PPARdelta-UAS-bla, beta-lactamase ratio, 18 h; series mostly up to 76.7 µM. An outline of the steps: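 Agonist-mode qHTS; reporter cells, 5 hrs 37 C pre-incubation; compound titration, 18 hrs 37 C; CCF4 dye, 2 hrs RT; fluorescence read. EC50/efficacy via Hill fit.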

Assay [9] is described as follows: qHTS assay for small molecule agonists of retinoid X receptor alpha signaling (AID 588544).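 For activation: 0% = DMSO basal wells and 100% = reference agonist.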 The following applies: HEK293T RXRa-UAS-bla, beta-lactamase reporter, 18 h; 530 nm emission.
Assay [10] concerns the target Retinoic acid receptor RXR-alpha (Homo sapiens) (UniProt P19793). The description is as above. The following applies: HEK293T RXRa-UAS-bla, beta-lactamase reporter, 18 h; series mostly up to 76.7 µM.
Assay [11] addresses Thyroid hormone receptor beta (Homo sapiens) (UniProt P10828). As to the kind of experiment: qHTS assay for small molecule agonists of thyroid hormone receptor beta signaling (AID 588545).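 Note: 0% = DMSO only and 100% = 10 nM T3.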 The following applies: TR-UAS-bla GripTite HEK 293, beta-lactamase ratio, agonist mode, 18 h, percent of T3 response, DMSO as zero; series mostly up to 76.7 µM. In a few lines: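 Beta-lactamase reporter activity under TR response element control is measured in HEK 293 cells after 18 hrs compound exposure. Signal is ratiometric CCF4 fluorescence, 460/530 nm.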

A short description of assay [12]: qHTS assay for small molecule agonists of the antioxidant response element (ARE) signaling pathway (AID 651741; active = well fitted activation curve with a large enough effect in the signal ratio; the % refers to the signal ratio; note: potency is the fitted concentration of half-maximal effect; for activation: % of control where 0% means no effect). The following applies: HepG2 ARE-bla reporter, beta-lactamase FRET ratio, 16 h; series mostly up to 96 µM. In a few lines:
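Reporter: beta-lactamase under ARE, stably in HepG2. Exposure: 16 h, 37 C, compounds delivered in DMSO by pin tool after 5 h cell preincubation. Readout: FRET substrate fluorescence after 2 h at RT.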

Assay [13] has as its target Bile acid receptor (Homo sapiens) (UniProt Q96RI1). As to the kind of experiment: qHTS assay for small molecule agonists of farnesoid X receptor signaling (AID 588527).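 Note: 0% = vehicle basal and 100% = reference agonist.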 The following applies: HEK293T FXR-UAS-bla, beta-lactamase ratio, 16 h; stronger effect = higher value. In a few lines:
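FXR-UAS-bla HEK293T, 10% dialyzed FBS; cpds up to 92 uM titration, 16 h 37 C; CCF4 dye 2 h RT; fluorescence. Normalized to chenodeoxycholic acid 100 uM (100%) and DMSO (0%); Hill fit gives EC50, efficacy.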

Assay [14] can be described thus: KB-8-5-11 P-gp reporter qHTS against the NCATS DSHEA and TCM libraries (AID 1919977; active = well fitted curve in the direction sought with a large enough effect; an effect the other way counts as inactive or inconclusive; note: 0% is about no effect). The following applies: KB-8-5-11 cells; series mostly up to 26.1 µM. An outline of the steps: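 KB-8-5-11, 500 cells/well, DMEM/10% FBS without colchicine; 4 h attach; cpd titrations, 72 h, 37C/5% CO2; CellTiter-Glo, 30 min RT, luminescence.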
Assay [15] is described as follows: qHTS profiling for inhibitors of Plasmodium falciparum (3D7) proliferation (AID 743322; call rule not given here;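 note: infected erythrocytes exposed to compound for 72 h before lysis; 100% = DMSO vehicle wells and 0% = 0.29 µM artemisinin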). The following applies: P. falciparum 3D7 proliferation; at 28.7 µM (top of the series). An outline of the steps:
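Parasite DNA was quantified by SYBR Green I fluorescence (ex 485, em 535 nm) after overnight lysis in saponin/Triton buffer at room temperature. Cultures at 0.3% parasitemia and 2.5% hematocrit were first exposed to compound for 72 h at 37 C; signals were normalised to artemisinin (0.29 uM) and vehicle wells.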

Assay [16] in a line: qHTS profiling for inhibitors of Plasmodium falciparum (DD2) proliferation (AID 743323; call rule not given here). The following applies: lower = more inhibition; at 28.7 µM (top of the series). In a few lines: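 SYBR Green fluorescence (ex 485, em 535 nm) of lysed cultures gives parasite DNA content; wells normalized to artemisinin (0.29 uM) and DMSO controls. Infected red cells: 0.3% parasitemia, 2.5% hematocrit, 72 h, 37 C.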

Assay [17] can be described thus: qHTS profiling for inhibitors of Plasmodium falciparum (HB3) proliferation (AID 743324; active = well fitted curve in the direction sought with a large enough effect; an effect the other way counts as inactive or inconclusive;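 note: 100% = DMSO vehicle wells and 0% = artemisinin-treated control wells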). The following applies: Plasmodium falciparum HB3 blood-stage proliferation; at 28.7 µM (top of the series). An outline of the steps:
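SYBR Green fluorescence (485 ex/535 em) of lysed cultures, incubated overnight at room temperature in the dark, quantifies parasite DNA. Infected erythrocytes at 0.3% parasitemia and 2.5% hematocrit were exposed 72 h; values normalized to DMSO and 0.29 uM artemisinin controls.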

Sequence of Peroxisome proliferator-activated receptor delta (Homo sapiens) (Q03181 whole entry, looked up): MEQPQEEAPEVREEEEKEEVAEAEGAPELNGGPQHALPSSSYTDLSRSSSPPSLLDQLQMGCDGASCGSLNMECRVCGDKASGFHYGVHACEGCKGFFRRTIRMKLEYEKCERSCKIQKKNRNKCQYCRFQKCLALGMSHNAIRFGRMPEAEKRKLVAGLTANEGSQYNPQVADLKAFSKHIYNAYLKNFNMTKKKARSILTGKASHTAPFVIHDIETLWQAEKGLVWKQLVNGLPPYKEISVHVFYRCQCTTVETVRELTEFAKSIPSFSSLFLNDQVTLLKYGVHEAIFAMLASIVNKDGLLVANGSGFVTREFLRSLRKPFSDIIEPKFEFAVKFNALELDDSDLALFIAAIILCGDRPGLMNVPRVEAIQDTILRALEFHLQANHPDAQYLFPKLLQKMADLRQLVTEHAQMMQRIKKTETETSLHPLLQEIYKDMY
Sequence of Bile acid receptor (Homo sapiens) (Q96RI1 whole entry, looked up): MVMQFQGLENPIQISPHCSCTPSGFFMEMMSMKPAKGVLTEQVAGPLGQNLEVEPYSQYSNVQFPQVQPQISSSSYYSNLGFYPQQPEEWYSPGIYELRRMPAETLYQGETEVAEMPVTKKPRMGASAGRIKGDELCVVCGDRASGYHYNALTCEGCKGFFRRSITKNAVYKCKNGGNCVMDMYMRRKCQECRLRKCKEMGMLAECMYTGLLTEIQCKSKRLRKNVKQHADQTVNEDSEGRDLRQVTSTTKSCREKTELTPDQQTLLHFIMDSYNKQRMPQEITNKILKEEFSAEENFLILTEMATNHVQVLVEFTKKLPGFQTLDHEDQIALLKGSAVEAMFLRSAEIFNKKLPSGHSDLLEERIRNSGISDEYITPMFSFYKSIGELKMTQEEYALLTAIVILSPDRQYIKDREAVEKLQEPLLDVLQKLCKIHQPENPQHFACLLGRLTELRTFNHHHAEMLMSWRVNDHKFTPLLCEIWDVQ
Sequence of ATP-dependent 6-phosphofructokinase (Trypanosoma brucei brucei) (O15648 whole entry, looked up): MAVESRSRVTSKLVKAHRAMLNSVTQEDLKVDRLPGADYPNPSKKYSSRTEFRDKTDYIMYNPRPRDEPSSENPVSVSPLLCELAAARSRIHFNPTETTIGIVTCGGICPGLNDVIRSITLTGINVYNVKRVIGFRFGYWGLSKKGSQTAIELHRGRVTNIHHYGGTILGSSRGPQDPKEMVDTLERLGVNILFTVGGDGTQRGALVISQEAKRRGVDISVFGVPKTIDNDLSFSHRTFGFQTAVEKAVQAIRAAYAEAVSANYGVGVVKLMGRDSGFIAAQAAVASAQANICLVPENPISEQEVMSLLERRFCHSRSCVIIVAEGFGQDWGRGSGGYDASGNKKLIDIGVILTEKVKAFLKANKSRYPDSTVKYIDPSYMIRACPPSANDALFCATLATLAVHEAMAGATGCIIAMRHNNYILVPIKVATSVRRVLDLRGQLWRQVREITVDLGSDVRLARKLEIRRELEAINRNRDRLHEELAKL
Sequence of Retinoic acid receptor RXR-alpha (Homo sapiens) (P19793 whole entry, looked up): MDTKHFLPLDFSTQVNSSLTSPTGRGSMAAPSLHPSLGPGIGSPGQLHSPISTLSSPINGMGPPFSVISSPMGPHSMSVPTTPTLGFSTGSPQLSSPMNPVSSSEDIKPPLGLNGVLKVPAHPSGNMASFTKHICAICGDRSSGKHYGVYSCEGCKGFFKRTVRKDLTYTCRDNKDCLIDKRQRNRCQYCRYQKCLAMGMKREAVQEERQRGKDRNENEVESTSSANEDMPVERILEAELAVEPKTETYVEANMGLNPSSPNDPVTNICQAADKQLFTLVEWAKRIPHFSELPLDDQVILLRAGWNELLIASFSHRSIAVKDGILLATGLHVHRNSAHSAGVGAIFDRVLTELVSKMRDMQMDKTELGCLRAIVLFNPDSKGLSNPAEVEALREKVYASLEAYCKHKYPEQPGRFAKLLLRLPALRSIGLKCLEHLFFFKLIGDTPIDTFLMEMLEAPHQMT
Sequence of Thyroid hormone receptor beta (Homo sapiens) (P10828 whole entry, looked up): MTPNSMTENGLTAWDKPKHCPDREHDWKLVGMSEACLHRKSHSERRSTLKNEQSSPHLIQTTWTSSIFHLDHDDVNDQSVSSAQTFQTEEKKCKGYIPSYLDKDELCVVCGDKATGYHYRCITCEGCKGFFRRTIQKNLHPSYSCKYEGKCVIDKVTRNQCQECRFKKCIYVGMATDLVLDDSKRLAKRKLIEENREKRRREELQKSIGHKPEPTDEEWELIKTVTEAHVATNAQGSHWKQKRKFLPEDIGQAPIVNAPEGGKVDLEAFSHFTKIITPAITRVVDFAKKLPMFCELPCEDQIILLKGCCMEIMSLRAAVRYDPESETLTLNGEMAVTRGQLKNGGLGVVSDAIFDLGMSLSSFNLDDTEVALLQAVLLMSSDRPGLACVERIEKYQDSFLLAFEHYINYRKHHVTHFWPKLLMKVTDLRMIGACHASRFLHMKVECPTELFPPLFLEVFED

On to `NC(=O)CCC1NC(=O)C(Cc2ccccc2)NC(=O)C(Cc2ccc(O)cc2)NC(=O)CCSSCC(C(=O)N2CCCC2C(=O)NC(CCCN=C(N)N)C(=O)NCC(N)=O)NC(=O)C(CC(N)=O)NC1=O` (stereo not drawn), for which the Potency entry in assay [1], in assay [2], in assay [3], in [4], in [5] and in assay [6] was “inactive” throughout. For the same compound, the activity change, negative = inhibition in assay [7] was -25.4% [at 27.1 µM].

Regarding `Cc1cccc(O)c1`, the result in assay [8] and in [11] was inactive. The max response in [9] is -15.1%. Also, the Potency entry in [10], in assay [2], in [3], in [4], in [5] and in assay [6] was “inactive” throughout. Moreover, in [12], the Potency is 355 µM (active) and inactive.

Take `O=C(O)c1ccccc1C(c1ccc(O)cc1)c1ccc(O)cc1`: in [8], the result was inactive. Moreover, the Potency entry in assay [2], in assay [3], in assay [4], in [5] and in assay [6] was “inactive” each time. Also, in [7], the activity change, negative = inhibition was -24.4%.

With `O=CCCCC=O`, the activation in [13] is -2.56% (inactive). Also, the outcome in assay [8] was inactive. Besides, the Potency entry in [2], in assay [3], in [4], in assay [5] and in assay [6] was “inactive” throughout.

`OC[C@H]1O[C@@](CO)(O[C@H]2O[C@H](CO)[C@@H](O)[C@H](O)[C@H]2O)[C@@H](O)[C@@H]1O`: in assay [13], the activation was -1.48% (inactive). In addition, the outcome in [8] was inactive. In addition, the Potency result in assay [2], in [3], in assay [4], in assay [5] and in assay [6] was “inactive” throughout.

In the case of `CC1=CCC(C(C)(C)O)CC1` (stereo not drawn), the activation in [13] is -1.09% (inactive). Besides, in assay [8], the result was inactive. The Potency result in assay [2], in [3], in assay [4], in assay [5], in assay [6] and in assay [14] was “inactive” throughout.

On to `OB1OCc2cc(F)ccc21`, for which the remaining parasite growth % (stronger effect = lower value) in assay [15] is 85.7%. In assay [16], the activity, percent of control is 91.5%. For the same compound, the remaining proliferation (% of control), lower = more inhibition in assay [17] turned out to be 40.3%. The Potency result in assay [2], in assay [3], in assay [4], in [5] and in [6] was “inactive” each time. For the same compound, the activity change, negative = inhibition in [7] was -25.6%.

For `O[C@@H]([C@H](O)[C@@H](O)CBr)[C@@H](O)CBr`, the activation in assay [13] is -2.21% (inactive). Also, the outcome in assay [8] was inactive. Besides, the Potency result in assay [2], in [3], in assay [4], in assay [5], in assay [6] and in [7] was “inactive” each time.
